Test results taken from PubChem BioAssay (Tox21).
Values without a mark were called inactive. Calls of active or inactive are those of the source. Calls come from the whole dose curve; as a rule, active = well fitted curve in the direction sought with a large enough effect in the repeat runs; inconclusive = weak or mixed curves; inactive = flat fitted curve, though single readings scatter.

Assay: qHTS assay to test for compound auto fluorescence at 590 nm (red) in HepG2 cells (AID 720674)
Conditions: HepG2 autofluorescence, red 540/590 nm, 1 h; series mostly up to 91.3 µM
Description: U.S. Tox21 Program National Center for Advancing Translational Sciences [NCATS] NIH Chemical Genomics Center [NCGC] U.S. Environmental Protection Agency [EPA] National Institutes of Environmental Health Sciences [NIEHS] National Toxicology Program [NTP] U.S. Food and Drug Administration [FDA] Tox21 Assay Overview: Compound auto fluorescence often interferes with screening of the compound library against various biological targets and signaling pathways. Some of these compounds may have fluorophoric properties. Such properties may interfere with the assay outputs resulting in false positives and/or negatives. To decrease such complications and ensure the compound activities are relevant in terms of biological response, the Tox21 10K compound library was screened for auto fluorescence. From the fluorophores used as reporter signals in our screening assays, the auto fluorescence equivalencies of compounds against three fluorophores have been evaluated: Triamterene, Fluorescein and Rose Bengal sodium for blue, green and red fluorescence, respectively. The fluorescence intensities were measured using Excitation/Emission wavelengths at 405/460nm, 485/535nm and 540/590nm for blue, green and red labels, respectively. This assay includes the red fluorescence data.
Tox21 Assay Protocol Summary: 2,000 HepG2 cells in 5 uL of culture medium (MEM containing 10% FBS) per well were dispensed into black wall/clear bottom 1536-well plates using a Multidrop Combi Dispenser (ThermoFisher Scientific, Waltham, MA). The assay plates were incubated overnight at 37 C to allow cell attachment to the well bottom, followed by the transfer of 23 nL compound or DMSO vehicle by a pintool work station (Kalypsys , San Diego, CA). After the assay plates were incubated for 1 hr at 37 C and 5% CO2, fluorescence intensities in the assay plates were measured by an Envision (PerkinElmer, Shelton, CT) plate reader using three labels for measuring blue, green and red fluorescence at […] 460, 535 and 590 nm respectively.
% is set by controls: 0 for no effect and ±100 for the full control effect.

| Compound | outcome | fluorescence, relative to Rose Bengal |
| --- | --- | --- |
| CC(=O)C(=O)CC(C)C | inactive |  |
| CC(C)COC(=O)c1ccc(O)cc1 | inactive |  |
| COc1cc(C(C)=O)ccc1OCCCN1CCC(c2noc3cc(F)ccc23)CC1 | inactive |  |
| CN1CCCN(C(c2ccccc2)c2ccc(Cl)cc2)CC1 (stereo not given) | inactive |  |
| O=C(O)c1cccc(C[C@@H]2COc3ccc(OCc4nc5cc(F)ccc5s4)cc3[C@@H]2O)c1 | inactive |  |
| CC(=O)NNC(C)=O | inactive |  |
| C[C@@H]1C[C@H]2[C@@H]3CCC4=CC(=O)C=C[C@]4(C)[C@@]3(F)[C@@H](O)C[C@]2(C)[C@@]1(O)C(=O)COP(=O)(O)O | inactive |  |
| CC(C)(O)c1coc(S(=O)(=O)NC(=O)Nc2c3c(cc4c2CCC4)CCC3)c1 | inactive |  |
| C=CC(=O)O | inactive |  |
| CCOCCC(=O)OCC | inactive |  |
| COC(C)(C)OC | inactive |  |
| CC(CN(CCN(CC(C)OCCO)CC(C)OCCO)CC(C)OCCO)OCCO (stereo not given) | inactive |  |
| CCNc1nc(N)nc(Cl)n1 | inactive |  |
| COc1cc(NC(C)CCCN)c2ncccc2c1 (stereo not given) |  | -0.0926% [at 18.6 µM] |
| CCO[Si](C)(CCCOCC1CO1)OCC (stereo not given) | inactive |  |
| O=C(O)c1cc(Cl)cc(Cl)c1O | inactive |  |
| CC1=CC[C@@]23C[C@@H]1C(C)(C)[C@@H]2CC[C@H]3C | inactive |  |
| Cc1ccc(N(CCO)CCO)cc1 | inactive |  |
| Cc1ccc(Cl)cc1N | inactive |  |
| Cc1ccc(Nc2c(F)cccc2Cl)c(CC(=O)O)c1 | inactive |  |

| Compound | outcome | fluorescence, relative to Rose Bengal |
| --- | --- | --- |
| CCCCC[C@H](O)/C=C/[C@H]1[C@H](O)CC(=O)[C@@H]1C/C=C\CCCC(=O)O | inactive |  |
| O=C(O)CCC(=O)c1ccc(-c2ccccc2)cc1 |  | 0.795% [at 18.6 µM] |
| C=Cc1ccc(OC(C)=O)cc1 | inactive |  |
| O=C1c2ccccc2C(=O)c2c(O)ccc(O)c21 | inactive |  |
| COc1ccc(-c2cc(C(F)F)nn2-c2ccc(S(N)(=O)=O)cc2)cc1F | inactive |  |
| O=C(NC(Cc1cc(=O)[nH]c2ccccc12)C(=O)O)c1ccc(Cl)cc1 (stereo not given) | inactive |  |
| Nc1nc(-c2ccc([N+](=O)[O-])cc2)cs1 | inactive |  |
| CC(=O)N[C@@H](Cc1ccc(O)cc1)C(=O)O | inactive |  |
| Oc1ccc2c(c1)Cc1ccccc1-2 | inactive |  |
| CCN(CC)C(=O)/C(C#N)=C/c1cc(O)c(O)c([N+](=O)[O-])c1 | inactive |  |
| CCCCCCC(O)CCOC(C)=O (stereo not given) | inactive |  |
| CC(C)N=C=NC(C)C | inactive |  |
| O=C1OC(=O)c2c(Br)c(Br)c(Br)c(Br)c21 | inactive |  |
| CSCC[C@H](NC(=O)[C@H](Cc1c[nH]c2ccccc12)NC(=O)CCNC(=O)OC(C)(C)C)C(=O)N[C@@H](CC(=O)O)C(=O)N[C@@H](Cc1ccccc1)C(N)=O | inactive |  |
| Cc1c[nH]c2ccccc12 | inactive |  |
| CNS(=O)(=O)c1cc(C(=O)N2CCC(CCN3C4CCC3CC(n3c(C)nc5ccccc53)C4)(c3cccc(F)c3)CC2)c(Cl)cc1F (stereo not given) | inactive |  |
| CC(=O)C(C)=O | inactive |  |
| O=C(/C=C/c1ccc([N+](=O)[O-])cc1)c1ccccc1 | inactive |  |
| CCCCCCCCCCCCCCCCCC(=O)OCC(CC)CCCC (stereo not given) | inactive |  |
| C1=CCC2CC=CC2C1 (stereo not given) | inactive |  |
